Laboratory results from PubChem BioAssay (Tox21).
Results filed as inconclusive are left out. Activity calls are given as the source filed them. Calls follow the shape of the dose curve; as a rule, active = well fitted inhibition curve with a large enough effect in the signal ratio in the repeat runs (not every such curve was filed as active); inconclusive = weak or mixed curves, or effect the other way; inactive = no such curve, though single readings can be large or run the other way; the % refers to the signal ratio.

biological target: Bile acid receptor (Homo sapiens) (UniProt Q96RI1); test: qHTS assay to identify small molecule antagonists of the farnesoid-X-receptor (FXR) signaling pathway (AID 743217); settings: HEK293T FXR-UAS-bla, beta-lactamase ratio, CDCA-stimulated, 16 h; series mostly up to 62.6 µM
Description: U.S. Tox21 Program National Center for Advancing Translational Sciences [NCATS] NIH Chemical Genomics Center [NCGC] U.S. Environmental Protection Agency [EPA] National Institutes of Environmental Health Sciences [NIEHS] National Toxicology Program [NTP] U.S. Food and Drug Administration [FDA] Tox21 Assay Overview: The farnesoid-X-receptor (FXR), a nuclear hormone receptor, is highly expressed in liver, intestine, kidney and adrenal cortex. Natural ligands of FXR are the bile acids (Cholic acid, Chenodeoxy cholic acid etc). FXR is an important regulator of diverse metabolic pathways, including the bile acid homeostasis, lipid and glucose metabolisms. FXR regulates the expression of target genes by binding either as a monomer or as a heterodimer with the retinoid X receptor (RXR). Numerous studies have reported that FXR exerts protective function during cholestasis, diabetes, liver regeneration, and cancer. To identify compounds that inhibit FXR signaling, GeneBLAzer FXR-UAS-bla HEK 293T cell line (Invitrogen, Carlsbad, CA) containing a beta-lactamase reporter gene under the control of a UAS response element was used to screen the Tox21 10K compound library.
Tox21 Assay Protocol Summary: FXR-bla cells were dispensed at 5000 cells/5uL/well in 1536-well black wall/clear bottom plates using a Multidrop Combi (Thermo Fisher Scientific, Waltham, MA) dispenser. After the assay plates were incubated at 37C and 5% CO2 for 5 h, 23 nL of compounds dissolved in DMSO, positive controls or DMSO only was transferred to the assay plate by a Pintool station (Kalypsys, San Diego, CA), followed by addition of 1 uL Chenodeoxycholic acid (50 uM, final concentration in the wells). The assay plates were incubated at 37C for 16 h. After 1 uL of LiveBLAzerTM B/G FRET substrate was added using a Bioraptr Flying Reagent Dispenser (FRD) workstation (Beckman Coulter, Indianapolis, IN), the plates were incubated at room temperature for 2 h, and fluorescence intensity was measured by an Envision plate reader (PerkinElmer, Shelton, CT).

Chain of Bile acid receptor (Homo sapiens) (Q96RI1 whole entry, looked up): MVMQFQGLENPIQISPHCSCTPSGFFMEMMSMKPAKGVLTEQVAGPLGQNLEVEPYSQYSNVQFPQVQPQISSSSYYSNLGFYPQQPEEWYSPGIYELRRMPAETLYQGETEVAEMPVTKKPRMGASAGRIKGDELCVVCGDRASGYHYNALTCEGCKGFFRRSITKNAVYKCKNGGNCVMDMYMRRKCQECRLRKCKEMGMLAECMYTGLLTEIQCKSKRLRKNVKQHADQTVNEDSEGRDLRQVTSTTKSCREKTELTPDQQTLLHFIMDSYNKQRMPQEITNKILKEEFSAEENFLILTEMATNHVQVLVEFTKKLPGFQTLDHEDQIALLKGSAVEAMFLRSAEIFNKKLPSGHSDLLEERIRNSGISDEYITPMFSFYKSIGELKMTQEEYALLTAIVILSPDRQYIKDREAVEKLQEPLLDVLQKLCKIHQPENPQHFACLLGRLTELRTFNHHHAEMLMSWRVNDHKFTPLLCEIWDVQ

Compound	outcome
CCN(CC)CCN	inactive
CCCCOC(=O)[C@H](C)O	inactive
C/C=C(\C)C(=O)OCCc1ccccc1	inactive
C=CCCCCCCCCC(=O)OCCCC	inactive
CC(=O)C(C)O (stereo not given)	inactive
Cc1ccc(C(C)NC(=O)[C@@H](NC(=O)OC(C)C)C(C)C)cc1 (stereo not given in full)	inactive
CC(=O)O[C@@H]1CC2CCC1(C)C2(C)C (stereo not given in full)	inactive
C/C(=C1\CCOC(=O)S1)N(C=O)Cc1cnc(C)nc1N	inactive
Cn1nnc2c(C(N)=O)ncn2c1=O	inactive
C=CC(=O)OCC1CCCO1 (stereo not given)	inactive
O=C(O)CONC(=O)c1ccccc1	inactive
CC(C)[C@H]1CC[C@H](C)C[C@@H]1O	inactive
C[C@H]1[C@@H](c2ccccc2)NC(=O)N1C	inactive
COc1c2occc2c(OC)c2c(=O)cc(C)oc12	inactive
COc1cc(/C=C/C(N)=O)cc(OC)c1OC	inactive
CCCCCCCCCCCCCCCCCCOCCO	inactive
CN(C)CCN(C)CCO	inactive
O=C(O)[C@H](O)c1ccccc1	inactive
CC1(C)Oc2ccc(C#N)cc2[C@@H](N2CCCC2=O)[C@@H]1O	inactive
C[C@@H](O)C(=O)O	inactive

Compound	outcome
CC1=C(O)C(=O)C(C)O1 (stereo not given)	inactive
CCc1occc(=O)c1O	inactive
CN1C[C@@H]2C[C@H]1CN2c1cc2c(cc1F)c(=O)c(C(=O)O)cn2C1CC1	inactive
CCC(=O)CC	inactive
CN(C)C(C)(C)CO	inactive
CSc1cnccn1	inactive
c1ccc(B(c2ccccc2)c2ccccc2)cc1	inactive
CCOCCOCC	inactive
Cc1c(NC(=O)c2cccnc2)c(=O)n(-c2ccccc2)n1C	inactive
CC(C)OC(=O)CCC(=O)OC(C)C	inactive
COC(=O)CCCCC(CCSS/C(CCO)=C(\C)N(C=O)Cc1cnc(C)nc1N)SC(C)=O (stereo not given)	inactive
C=Cc1ccc(C(C)(C)C)cc1	inactive
Cc1ccnc(N)c1	inactive
N#Cc1cscn1	inactive
OC1(c2ccc(Cl)cc2)CCNCC1	inactive
CCNC(=O)NCc1cccc(Cl)c1	inactive
CC12CCC(C1)C(C)(C)C2O (stereo not given)	inactive
CC(C)Cn1cnc2c1c(=O)n(C)c(=O)n2C	inactive
N#Cc1ccccc1O	inactive
O=NN(CCCl)C(=O)NC1CCCCC1	inactive
